Laboratory results as given in PubChem BioAssay (NCATS).
Records with an inconclusive call do not appear. Entries that show only a call come without a potency. The source made the active and inactive calls. The call rests on the fitted dose curve; in most records, active means well fitted activation curve with a large enough effect; inconclusive means small, poorly fitted or top-dose-only effect; inactive means flat fitted curve, though single readings scatter. Where a SMILES comes first, the peptide text is derived from it. The star is where a group is joined. AMC = Cc1cc(=O)oc2cc(N*)ccc12; Cbz = O=C(OCc1ccccc1)*

Test: Primary redox qHTS assay for identification of artifact compounds. (AID 1845223)
Settings: Amplex Red/HRP redox cycling with DTT, fluorescence; series mostly up to 53.8 µM
How it was run: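 Redox-cycling detection via DTT (250 uM final) oxidation coupled to Amplex Red (25 uM)/HRP (250 mU/mL) in HBSS. 15 min preincubation plus 30 min after DTT, room temperature. Ex/Em 525/598 nm; 4-parameter Hill fit against DMSO and 10 uM DA3003.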
Potency means the concentration at half of the fitted maximal effect.

Question: With `CCCO[C@@H]1O[C@H](CO)[C@@H](O)[C@H](O)[C@H]1O[C@@H]1OC[C@@H](O)[C@H](O)[C@H]1O` as the compound, how does the Potency read?
Answer: inactive

Question: For `COC1OC(OC)C(O)(CCC2(C)C(C)CCC3(C)C2CC(O)C(O)C32CO2)C1O` (centres undefined), which Potency is on record?
Answer: inactive

Question: Which Potency does the source give for `Cc1ncc([N+](=O)[O-])n1C[C@H](O)CN1CCOCC1` here?
Answer: inactive

Question: Which Potency does the source give for `COc1ccccc1CN[C@H]1CCCN[C@H]1c1ccccc1` here?
Answer: inactive

Question: Which Potency does the source give for `O=C(O)c1ccc(NC(=O)[C@H](CC2CCCC2)n2cnc(C(F)(F)F)c2)nc1` here?
Answer: inactive

Question: Which Potency does the source give for `COc1c(O)cc2c(c1O)C(=O)O[C@H](C)[C@H]2O` here?
Answer: inactive

Question: For `C[C@@H](c1ccccc1)N(C(N)=NC#N)c1cccc2ncccc12`, which Potency is on record?
Answer: inactive

Question: For `Cc1cc(=O)oc2cc(NC(=O)[C@H](CCC(=O)O)NC(=O)[C@H](CC(C)C)NC(=O)[C@H](CC(C)C)NC(=O)OCc3ccccc3)ccc12` (Cbz-Leu-Leu-Glu-{AMC}), which Potency is on record?
Answer: inactive

Question: Which Potency does the source give for `COC(=O)c1ccc(OC)cc1O[C@@H]1O[C@H](CO[C@@H]2OC[C@@H](O)[C@H](O)[C@H]2O)[C@@H](O)[C@H](O)[C@H]1O` here?
Answer: inactive

Question: For `CC(NC(=O)[C@H](Cc1ccccc1)NC(=O)OCc1ccccc1)C(=O)CF` (some centres undefined), which Potency is on record?
Answer: inactive

Question: Which Potency does the source give for `O=C(O)/C=C/c1ccc2occc2c1O[C@@H]1O[C@H](CO)[C@@H](O)[C@H](O)[C@H]1O` here?
Answer: inactive

Question: Which Potency does the source give for `CC(=O)O[C@H]1[C@H](OC(=O)C(C)C)[C@]2(C)OC3(CC[C@]2(C)[C@H]2CCC[C@]4(CO4)[C@]12C)COC(=O)C3` (some centres undefined) here?
Answer: inactive

Question: Which Potency does the source give for `C/C=C/C(=O)OC1/C=C/C(O)C(OC(C)=O)CCC(=O)OC1C` (centres undefined) here?
Answer: inactive

Question: With `C[C@]1(OC(=O)/C=C\c2ccc(O)cc2)C[C@@H](O)[C@]2(O)C=CO[C@@H](O[C@@H]3O[C@H](CO)[C@@H](O)[C@H](O)[C@H]3O)C12` (some centres undefined) as the compound, how does the Potency read?
Answer: inactive

Question: With `CCCc1[nH]nc2c1C(c1cc(Cl)cc(Cl)c1O)C(C#N)=C(N)O2` (centres undefined) as the compound, how does the Potency read?
Answer: 11.9 µM (active)

Question: With `CCC1(O)CC2c3cc(OC)c(OC)cc3CCN2CC1CC(C)C` (centres undefined) as the compound, how does the Potency read?
Answer: inactive

Question: With `O=C(C[C@@H]1C(C(=O)O)=CO[C@@H](O[C@@H]2O[C@H](CO)[C@@H](O)[C@H](O)[C@H]2O)/C1=C\CO)OCCc1ccc(O)cc1` as the compound, how does the Potency read?
Answer: inactive

Question: For `CC(O)/C=C/C1(O)C(C)C(O)C(O[C@@H]2O[C@H](CO)[C@@H](O)[C@H](O)[C@H]2O)CC1(C)C` (some centres undefined), which Potency is on record?
Answer: inactive

Question: For `Nc1ncnc2c1c(COc1cccc(Cl)c1)nn2C1CCOCC1`, which Potency is on record?
Answer: inactive

Question: For `CC1(C)C[C@@H]2[C@H](C1)[C@@]1(C)C[C@]13C(O)OC[C@]3(O)[C@H]2O` (some centres undefined), which Potency is on record?
Answer: inactive

Question: For `COc1cccc(Cn2ncc3c4sc(S(C)=O)cc4n(C)c3c2=O)c1` (centres undefined), which Potency is on record?
Answer: inactive

Question: For `CC1(C)CC=C(C#Cc2ccccc2)c2cc(/C=C/c3ccc(C(=O)O)cc3)ccc21`, which Potency is on record?
Answer: inactive

Question: With `CCCSc1nc(NC2CC2c2ccc(F)c(F)c2)c2nnn(C3CC(OCCO)C(O)C3O)c2n1` (centres undefined) as the compound, how does the Potency read?
Answer: inactive

Question: Which Potency does the source give for `O=C(CCc1ccccc1)c1c(O)c([C@@H]2O[C@H](CO)[C@@H](O)[C@H](O)[C@H]2O)c(O)c([C@@H]2O[C@H](CO)[C@@H](O)[C@H](O)[C@H]2O)c1O` here?
Answer: inactive

Question: Which Potency does the source give for `OC[C@@]1(O)CO[C@H](OC[C@H]2O[C@@H](OC(CCCCc3ccc(O)cc3)CCc3ccc(O)cc3)[C@H](O)[C@@H](O)[C@@H]2O)[C@@H]1O` (some centres undefined) here?
Answer: inactive

Question: Which Potency does the source give for `CC1C(O)C(O)C2C(C(=O)OCCc3ccc(O)cc3)=COC(O[C@@H]3O[C@H](CO)[C@@H](O)[C@H](O)[C@H]3O)C12` (some centres undefined) here?
Answer: inactive

Question: Which Potency does the source give for `CC(C)C1CCC(C(=O)N[C@@H](Cc2ccccc2)C(=O)O)CC1` (some centres undefined) here?
Answer: inactive

Question: Which Potency does the source give for `CCC(C)C(N)C(=O)NCCN1CCOCC1` (centres undefined) here?
Answer: inactive

Question: Which Potency does the source give for `Cc1cccc(-c2nn3c(c2-c2ccnc4ccc(C(N)=O)cc24)CCC3)n1` here?
Answer: inactive
